Bioassay records from PubChem BioAssay.
A selection: hits, their analogues and other compounds. The true share with any hit is near 3.5%.
Anthrax LF inh2 – Bacillus anthracis LF protease inhibitors, primary screen, biochemical, multiplex microsphere, MLPCN library. multiplex microsphere protease cleavage assay. Lethal factor (Bacillus anthracis), P15917. actives 0.12% (n = 360,000). inhibition, % at 10 µM
Target sequence (P15917 whole entry, looked up): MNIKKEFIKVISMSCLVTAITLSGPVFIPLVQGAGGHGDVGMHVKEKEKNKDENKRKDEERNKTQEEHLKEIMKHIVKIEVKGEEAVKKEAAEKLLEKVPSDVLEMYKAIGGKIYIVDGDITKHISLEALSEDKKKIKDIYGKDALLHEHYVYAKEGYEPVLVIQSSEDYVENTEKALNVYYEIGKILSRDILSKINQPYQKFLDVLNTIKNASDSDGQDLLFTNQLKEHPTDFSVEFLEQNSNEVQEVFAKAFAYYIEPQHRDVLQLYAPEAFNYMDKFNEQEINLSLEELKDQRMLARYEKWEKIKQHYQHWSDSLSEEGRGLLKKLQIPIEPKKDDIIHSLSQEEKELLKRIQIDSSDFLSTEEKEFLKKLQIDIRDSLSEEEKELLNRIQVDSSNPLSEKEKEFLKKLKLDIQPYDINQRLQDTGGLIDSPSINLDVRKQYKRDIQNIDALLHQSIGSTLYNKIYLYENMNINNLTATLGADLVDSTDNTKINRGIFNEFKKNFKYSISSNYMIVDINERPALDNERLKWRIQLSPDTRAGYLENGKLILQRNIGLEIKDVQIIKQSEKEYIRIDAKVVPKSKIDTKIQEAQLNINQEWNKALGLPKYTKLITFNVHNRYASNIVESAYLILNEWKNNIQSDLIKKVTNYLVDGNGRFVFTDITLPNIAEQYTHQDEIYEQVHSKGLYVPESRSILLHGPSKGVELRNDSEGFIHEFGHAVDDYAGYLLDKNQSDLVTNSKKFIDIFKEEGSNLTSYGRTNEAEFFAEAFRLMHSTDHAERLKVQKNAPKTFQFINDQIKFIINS
BoNT-F LC inh – BoNT/F light chain protease inhibitors, primary screen, biochemical, flow cytometry, MLPCN library; Botulinum neurotoxin type F light chain protease (Clostridium botulinum); Multiplex microsphere protease cleavage assay; inhibition, % at 10 µM; actives 0.22% (n = 360,000); AID 588497, 2011; in the data active means inhibition above about 35%, passing the limit was not always enough; inconclusive means no clear call, values can overlap the other calls
BoNT-A LC inh2 – BoNT/A light chain protease inhibitors, primary screen, biochemical, flow cytometry, MLPCN library; Botulinum neurotoxin type A light chain protease (Clostridium botulinum A str. ATCC 3502); multiplex microsphere protease substrate cleavage; inhibition, % at 10 µM; actives 0.17% (n = 360,000); AID 588499, 2011
Autofluor counter – compound fluorescence in toxin protease inhibitor counterscreen. compound autofluorescence counterscreen, microsphere flow cytometry; stronger effect = higher value. fluorescence intensity (test concentration not listed). actives 3.1% (n = 360,000). AID 624483; in the data active means fluorescence intensity above about 16000; inconclusive means no clear call, values can overlap the other calls
Hits are given with their value; - = inactive; ? = inconclusive. Unless noted, no stated cut-off is given here; in the data, active means inhibition above about 30%; inconclusive means no clear call, values can overlap the other calls; inactive means below that.

SMILES | Anthrax LF inh2 | BoNT-F LC inh | BoNT-A LC inh2 | Autofluor counter
O=C(NC1CCCCC1)C1CN(S(=O)(=O)c2ccccc2)CCN1S(=O)(=O)c1ccccc1 (configuration not stated) | - | - | - | 24405
O=C(CCOc1ccccc1)Nc1ccc(S(=O)(=O)Nc2ncccn2)cc1 | - | - | - | -
Cc1cc(=O)oc(C)c1C(=O)NCC1CCCO1 (configuration not stated) | - | - | - | -
CCOC(=O)C1(CCOc2ccccc2)CCN(Cc2ccc(O)c(OC)c2)CC1 | - | - | - | -
COC(=O)c1sccc1NC(=O)c1csc(C)c1 | - | - | - | 16143
CCN(CC)Cc1c(O)ccc2occ(C(=O)c3ccccc3)c12 | - | ? | - | -
CCCCCn1c(SCc2ccncc2)nc2cc(C(=O)NCc3ccco3)ccc2c1=O | - | - | ? | 19744
C=CCN1C(=O)C(C(C)CC)NC1=S (configuration not stated) | - | - | ? | 18817
C/C(N)=C(/C#N)C(=O)CSc1nc2cc(Cl)ccc2s1 | - | - | ? | 24839
CCOc1ncccc1C(=O)OCC(=O)NC1CCCCCC1 | - | ? | - | -
N#CCC(=O)N/N=C/c1cc(Br)ccc1OCc1cccc2ccccc12 | - | - | - | -
COCOc1ccc(-c2ncc(OC)nc2NC(=O)c2cc(C)oc2C)cc1 | - | - | - | -
Cc1oc(-c2ccccc2Cl)nc1CS(=O)CC(=O)NC1CC1 (configuration not stated) | - | - | - | -
CCCN1C(=O)c2ccc(C(=O)NCc3ccco3)cc2C1=O | - | - | ? | 23188
O=C(C1CCCN(Cc2cccc(F)c2)C1)N1CCCCC1 (configuration not stated) | - | - | - | 16903
CCOC(=O)C1CCCN(S(=O)(=O)c2ccccc2)C1 (configuration not stated) | - | - | - | 22239
Cn1cnc(S(=O)(=O)NC2CCN(Cc3ccccc3)CC2)c1 | - | - | - | -
COc1ccc(NC(=O)c2ccc(-n3cccn3)nc2)c(OC)c1 | - | - | - | 22774
O=C(c1ccccc1)N1CCN(c2ccccc2)CC1 | - | - | - | -
CC(=O)C(C)Oc1ccc2c3c(c(=O)oc2c1)CCCC3 (configuration not stated) | - | - | - | -
CCCCn1c(O)c(C(CC)=Nc2ccc(OC)cc2OC)c(=O)[nH]c1=O | - | - | - | -
Cc1cc(C)cc(NC(=O)c2cnn(-c3ccccc3)c2C2CCNCC2)c1 | - | - | - | -
COc1ccc(CC(=O)NC2CCN(CC(=O)Nc3ccc4c(c3)OCCO4)CC2)cc1OC | - | - | - | 23401
Cc1ccc(Oc2ccc(NC(=O)c3ccco3)cc2)cc1 | - | - | - | 16687
Cc1ccccc1N1CCN(Cc2c(C#N)c3ccccc3n2C)CC1 | - | - | - | 23866
SMILES | Anthrax LF inh2 | BoNT-F LC inh | BoNT-A LC inh2 | Autofluor counter
CC1CN(c2cc3nccnc3cc2F)CC(C)O1 (configuration not stated) | - | - | ? | 16271
O=C(c1cccnc1)N1CCN(S(=O)(=O)c2ccc3ccccc3c2)CC1 | - | - | - | 16645
N#C/C(=C\c1ccccc1)C(=O)Nc1ccccn1 | - | 39.8 | - | -
NS(=O)(=O)c1ccc(NC=C2C(=O)OC3(CCCCC3)OC2=O)cc1 | - | - | - | 16483
O=C(CC(=O)NC1CCCCC1)N/N=C/c1ccccc1[N+](=O)[O-] | - | - | - | -
CCC(=O)c1ccc(OCC(=O)OCC(=O)NCCC2=CCCCC2)cc1 | - | - | - | -
COC(=O)c1ccccc1NC(=O)NCC1CCCO1 (configuration not stated) | - | - | - | 22874
Cc1ccc(N2CC(C(=O)Nc3ccc(N(C)C)cc3)CC2=O)cc1C (configuration not stated) | - | - | - | 19991
Cc1ccccc1/C(N)=N/OC(=O)N1c2ccccc2Sc2ccccc21 | - | - | - | 23999
COC(=O)c1cc2occc2n1Cc1ccc(Cl)cc1 | - | - | - | 22264
CCOC(=O)C1CCN(C(=O)COC(=O)c2oc3ccccc3c2C)CC1 | - | - | - | -
O=C(Oc1ccc(N(Cc2cccs2)C2=NS(=O)(=O)c3ccccc32)cc1)c1ccccc1 | - | - | ? | 23485
CC(=O)Nc1sc(C)c(C)c1C(=O)OCC(=O)N(Cc1ccccc1)C(C)C | - | - | - | -
CC(C)CC(NC(=O)C1CCC(C)CC1)C(=O)NCCN1CCOCC1 (configuration not stated) | - | - | - | -
Cc1ccc(OCCNC(=O)Cn2cnc3c(=O)n(C)c(=O)n(C)c32)cc1C | - | - | - | 22531
CCCCNC(=O)CC(C(=O)N1CCc2ccccc21)n1ccnc1 (configuration not stated) | - | - | - | -
C[C@@H]1CN([C@@H](C)CO)S(=O)(=O)c2ccc(Br)cc2O[C@@H]1CN(C)S(=O)(=O)c1cn(C)cn1 | - | - | - | -
O=C1CC(=O)C(n2cncn2)C(c2c(F)cccc2Cl)C1 (configuration not stated) | - | - | - | 22544
CCOC(=O)c1c(C)[nH]c(C)c1S(=O)(=O)N(C)CC(=O)Nc1cccc(C)n1 | - | - | - | -
O=C(Nc1ccn(Cc2ccccc2F)n1)c1ccc(COc2ccc(Br)cc2)cc1 | - | - | ? | 24596
Cc1cc(C)n(CC(O)Cn2cnc3c2c(=O)n(C)c(=O)n3C)n1 (configuration not stated) | - | - | - | 22564
CCN(CCn1cccn1)C(=O)c1cccc(OC2CCN(S(C)(=O)=O)CC2)c1 | - | - | - | -
Cc1cc(C)c2c(=O)[nH]c(SCC(=O)N3CCCCC3)nc2n1 | - | - | - | 21909
CN(CC(=O)Nc1ccccc1Cl)C(=O)Cn1nnc(-c2ccc(F)cc2)n1 | - | - | - | -
Cc1cc2oc(=O)c3c(c2cc1OCc1nn[nH]n1)CCCC3 | - | - | - | -
SMILES | Anthrax LF inh2 | BoNT-F LC inh | BoNT-A LC inh2 | Autofluor counter
CCOC(=O)c1cccc(C2=CC(=O)C[C@H](c3ccc(OC)cc3)C2)c1 | - | - | - | -
COc1cc(NC(=O)CSc2nc3ccccc3c(=O)n2C)ccc1NC(=O)c1ccco1 | - | - | - | 17911
CCN1/C(=C/C(C)=O)Sc2ccc(OC)cc21 | - | - | - | -
Cc1ccccc1C(=O)NCCc1nnc(SCC(=O)Nc2nc(-c3ccccc3)cs2)n1C | - | - | ? | 20936
C=CCn1c(SCC(=O)N2CCCC2)nc2cc(C(=O)NCC3CCCO3)ccc2c1=O (configuration not stated) | - | - | - | 16153
CC(C)C(=O)Nc1ccc2c(c1)nc1n2CCSC1 | - | - | - | 16136
Cc1cccc(C(CC(=O)N2CCCCC2)c2ccccc2)c1O (configuration not stated) | - | ? | - | -
Cn1c(=O)[nH]c(=O)c2c1nc(CN1CCN(c3cccc(Cl)c3)CC1)n2CCc1ccccc1 | - | - | - | 16970
Cc1ccc(C)c(CSc2nnc([C@@H](N)C(C)C)o2)c1 | - | - | - | 16262
